Out of some 5,500 compounds screened, about 2,000 (36%) were called active. About 18% were inconclusive and are not listed. No stated cut-off is given here; in the data, active means normalized growth mostly below about 0.91 (no sharp cut-off); inconclusive means no clear call, values can overlap the other calls; inactive means mostly above about 0.92. Some of the results follow.
Assay: chemical genetic growth profiling, strain panel (AID 1159580);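 further: tested at 20 µM; growth read once vehicle control cultures reached saturation at 30 °C; 1 = growth at the plate median or of vehicle wells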
Details: growth OD
[1] = S. cerevisiae deletion strains, locus YDR150W, strain NUM1, stronger effect = lower value
[2] = S. cerevisiae deletion strains, locus YMR263W, strain SAP30, stronger effect = lower value
[3] = S. cerevisiae deletion strains, locus YMR307W, strain GAS1, stronger effect = lower value
[4] = S. cerevisiae deletion strains, locus YPL055C, strain LGE1, stronger effect = lower value
[5] = S. cerevisiae deletion strains, locus YPL241C, strain CIN2, stronger effect = lower value

Measured: normalized growth

CCCc1c(OCCCCc2nn[nH]n2)ccc(C(C)=O)c1O
inactive: S. cerevisiae deletion strains, locus YAL013W, strain DEP1, stronger effect = lower value 1.01 | S. cerevisiae deletion strains, locus YBR021W, strain FUR4, stronger effect = lower value 1.03 | S. cerevisiae deletion strains, locus YBR229C, strain ROT2, stronger effect = lower value 1.01 | S. cerevisiae deletion strains, locus YCL029C, strain bik1, stronger effect = lower value 0.997 | S. cerevisiae deletion strains, locus YDL035C, strain GPR1, stronger effect = lower value 1.02 | S. cerevisiae deletion strains, locus YDL074C, strain BRE1, stronger effect = lower value 1.06 | S. cerevisiae deletion strains, locus YDL101C, strain DUN1, stronger effect = lower value 1.02 | S. cerevisiae deletion strains, locus YDL134C, strain PPH21, stronger effect = lower value 1.01 | S. cerevisiae deletion strains, locus YDL185W, strain tfp1, stronger effect = lower value 0.968 | S. cerevisiae deletion strains, locus YDL192W, strain arf1, stronger effect = lower value 0.995 | S. cerevisiae deletion strains, locus YDR101C, strain arx1, stronger effect = lower value 0.991 | [1] 1.01 | S. cerevisiae deletion strains, locus YDR162C, strain NBP2, stronger effect = lower value 1.01 | S. cerevisiae deletion strains, locus YDR318W, strain mcm21, stronger effect = lower value 0.993 | S. cerevisiae deletion strains, locus YDR388W, stronger effect = lower value 0.993 | S. cerevisiae deletion strains, locus YDR502C, strain sam2, stronger effect = lower value 1.01 | S. cerevisiae deletion strains, locus YEL061C, strain CIN8, stronger effect = lower value 1.01 | S. cerevisiae deletion strains, locus YER110C, stronger effect = lower value 0.977 | S. cerevisiae deletion strains, locus YER155C, strain BEM2, stronger effect = lower value 1.01 | S. cerevisiae deletion strains, locus YER167W, strain BCK2, stronger effect = lower value 1.01 | S. cerevisiae deletion strains, locus YGL078C, strain dbp3, stronger effect = lower value 0.996 | S. cerevisiae deletion strains, locus YGL086W, strain mad1, stronger effect = lower value 1 | S. cerevisiae deletion strains, locus YGL248W, strain PDE1, stronger effect = lower value 1.01 | S. cerevisiae deletion strains, locus YGR078C, strain PAC10, stronger effect = lower value 1.01 | S. cerevisiae deletion strains, locus YGR135W, strain pre9, stronger effect = lower value 1 | S. cerevisiae deletion strains, locus YGR229C, strain SMI1, stronger effect = lower value 1.03 | S. cerevisiae deletion strains, locus YGR252W, strain gcn5, stronger effect = lower value 0.934 | S. cerevisiae deletion strains, locus YHR030C, strain SLT2, stronger effect = lower value 1.01 | S. cerevisiae deletion strains, locus YHR079C, strain IRE1 (second series), stronger effect = lower value 0.992 | S. cerevisiae deletion strains, locus YHR094C, strain hxt1, stronger effect = lower value 0.992 | S. cerevisiae deletion strains, locus YHR129C, strain ARP1, stronger effect = lower value 1.01 | S. cerevisiae deletion strains, locus YHR200W, strain rpn10, stronger effect = lower value 0.987 | S. cerevisiae deletion strains, locus YIL066C, strain RNR3, stronger effect = lower value 1.02 | S. cerevisiae deletion strains, locus YIL073C, strain SPO22, stronger effect = lower value 1.03 | S. cerevisiae deletion strains, locus YIL125W, strain kgd1, stronger effect = lower value 1 | S. cerevisiae deletion strains, locus YIR030C, strain dcg1, stronger effect = lower value 0.995 | S. cerevisiae deletion strains, locus YJL095W, strain BCK1, stronger effect = lower value 1.02 | S. cerevisiae deletion strains, locus YJL134W, strain LCB3, stronger effect = lower value 1.01 | S. cerevisiae deletion strains, locus YJL168C, strain set2, stronger effect = lower value 0.993 | S. cerevisiae deletion strains, locus YJL187C, strain SWE1 (second series), stronger effect = lower value 1.01 | S. cerevisiae deletion strains, locus YJR043C, strain POL32, stronger effect = lower value 0.984 | S. cerevisiae deletion strains, locus YJR075W, strain HOC1, stronger effect = lower value 1.02 | S. cerevisiae deletion strains, locus YKL009W, strain mrt4, stronger effect = lower value 1.02 | S. cerevisiae deletion strains, locus YKL068W, stronger effect = lower value 0.999 | S. cerevisiae deletion strains, locus YKL085W, strain MDH1 (second series), stronger effect = lower value 0.999 | S. cerevisiae deletion strains, locus YKL085W, strain MDH1, stronger effect = lower value 0.999 | S. cerevisiae deletion strains, locus YKL190W, strain CNB1, stronger effect = lower value 1.01 | S. cerevisiae deletion strains, locus YKR001C, strain vps1, stronger effect = lower value 0.957 | S. cerevisiae deletion strains, locus YLR039C, strain RIC1, stronger effect = lower value 1.05 | S. cerevisiae deletion strains, locus YLR058C, strain SHM2, stronger effect = lower value 1.01 | S. cerevisiae deletion strains, locus YLR102C, strain apc9, stronger effect = lower value 0.997 | S. cerevisiae deletion strains, locus YLR262C, strain YPT6, stronger effect = lower value 1.08 | S. cerevisiae deletion strains, locus YLR268W, strain sec22, stronger effect = lower value 0.994 | S. cerevisiae deletion strains, locus YLR330W, strain CHS5, stronger effect = lower value 1.01 | S. cerevisiae deletion strains, locus YLR342W, strain FKS1 (second series), stronger effect = lower value 0.975 | S. cerevisiae deletion strains, locus YLR371W, strain rom2, stronger effect = lower value 0.989 | S. cerevisiae deletion strains, locus YLR418C, strain cdc73, stronger effect = lower value 0.984 | S. cerevisiae deletion strains, locus YML016C, strain PPZ1, stronger effect = lower value 1.01 | S. cerevisiae deletion strains, locus YML032C, strain rad52, stronger effect = lower value 0.995 | S. cerevisiae deletion strains, locus YML124C, strain tub3, stronger effect = lower value 0.996 | S. cerevisiae deletion strains, locus YMR078C, strain ctf18, stronger effect = lower value 0.994 | S. cerevisiae deletion strains, locus YMR223W, strain ubp8, stronger effect = lower value 0.991 | [2] 1.01 | [3] 1.01 | S. cerevisiae deletion strains, locus YNL067W, strain RPL9B, stronger effect = lower value 1.01 | S. cerevisiae deletion strains, locus YNL128W, strain TEP1, stronger effect = lower value 1.01 | S. cerevisiae deletion strains, locus YNL153C, strain GIM3, stronger effect = lower value 1.01 | S. cerevisiae deletion strains, locus YNL233W, strain BNI4, stronger effect = lower value 1.01 | S. cerevisiae deletion strains, locus YNL250W, strain rad50, stronger effect = lower value 0.996 | S. cerevisiae deletion strains, locus YNL271C, strain bni1, stronger effect = lower value 0.997 | S. cerevisiae deletion strains, locus YNL298W, strain CLA4, stronger effect = lower value 0.997 | S. cerevisiae deletion strains, locus YNL307C, strain MCK1, stronger effect = lower value 0.993 | S. cerevisiae deletion strains, locus YNL322C, strain KRE1, stronger effect = lower value 1.01 | S. cerevisiae deletion strains, locus YNR052C, strain pop2, stronger effect = lower value 0.981 | S. cerevisiae deletion strains, locus YOL006C, strain TOP1, stronger effect = lower value 1.09 | S. cerevisiae deletion strains, locus YOL012C, strain htz1 1.54 | S. cerevisiae deletion strains, locus YOL147C, strain pex11, stronger effect = lower value 0.989 | S. cerevisiae deletion strains, locus YOR061W, strain CKA2, stronger effect = lower value 1.01 | S. cerevisiae deletion strains, locus YOR069W, strain VPS5, stronger effect = lower value 1 | S. cerevisiae deletion strains, locus YOR136W, strain idh2, stronger effect = lower value 0.986 | S. cerevisiae deletion strains, locus YOR144C, strain elg1, stronger effect = lower value 0.994 | S. cerevisiae deletion strains, locus YOR184W, strain ser1, stronger effect = lower value 0.992 | S. cerevisiae deletion strains, locus YOR316C, strain cot1, stronger effect = lower value 1 | [4] 1.03 | [5] 1 | S. cerevisiae deletion strains, locus YPR119W, strain clb2, stronger effect = lower value 0.992 | S. cerevisiae deletion strains, locus YPR141C, strain kar3, stronger effect = lower value 1.01 | S. cerevisiae deletion strains, locus YPR163C, strain tif3, stronger effect = lower value 0.986 | S. cerevisiae deletion strains, locus YPR167C, strain met16, stronger effect = lower value 0.992 | S. cerevisiae deletion strains, strain wtn01, stronger effect = lower value 0.993 | S. cerevisiae strains, strain wild type, stronger effect = lower value 1.01

CCC1(O)CC2CN(CCc3c([nH]c4ccccc34)[C@@](C(=O)OC)(c3cc4c(cc3OC)N(C)C3[C@]45CCN4CC=C[C@@](CC)([C@@H](OC(C)=O)[C@]3(O)C(=O)OC)[C@H]45)C2)C1 (some centres undefined)
inactive: S. cerevisiae deletion strains, locus YAL040C, strain CLN3, stronger effect = lower value 1 | S. cerevisiae deletion strains, locus YCL061C, strain MRC1 (second series), stronger effect = lower value 1 | [1] 1.01 | S. cerevisiae deletion strains, locus YDR363W, strain ESC2, stronger effect = lower value 0.993 | S. cerevisiae deletion strains, locus YER002W, strain NOP16, stronger effect = lower value 1.06 | [2] 0.996 | [3] 0.985 | S. cerevisiae deletion strains, locus YNL175C, strain NOP13, stronger effect = lower value 1.02 | S. cerevisiae deletion strains, locus YNL197C, strain WHI3, stronger effect = lower value 1.03 | S. cerevisiae deletion strains, locus YNL224C, strain SQS1, stronger effect = lower value 1.04 | S. cerevisiae deletion strains, locus YOR083W, strain WHI5 (second series), stronger effect = lower value 1.07 | [4] 1.01 | [5] 0.994
